# The campaign covered roughly 200,000 compounds. About 3,000 (1.5%) were called active. Shown is part of a subset that was picked to be rich in actives. Unmarked numbers belong to inactive results.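 How the source made its calls: active means inhibition above about 50% when tested at 10 µM (limit read from the data); inactive means the rest.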
# Biological target: Luciferin 4-monooxygenase (Photinus pyralis) (UniProt P08659)
# Assay: inhibition of purified FLuc reporter enzyme – biochemical, luminescence, ATPLite, artefact control for luciferase-based inhibitor screens, primary screen (AID 1006)
# Settings: ATPLite firefly luciferase biochemical luminescence, 10 min; at 10 µM; stronger effect = higher value
# Chain of Luciferin 4-monooxygenase (Photinus pyralis) (P08659 whole entry, looked up): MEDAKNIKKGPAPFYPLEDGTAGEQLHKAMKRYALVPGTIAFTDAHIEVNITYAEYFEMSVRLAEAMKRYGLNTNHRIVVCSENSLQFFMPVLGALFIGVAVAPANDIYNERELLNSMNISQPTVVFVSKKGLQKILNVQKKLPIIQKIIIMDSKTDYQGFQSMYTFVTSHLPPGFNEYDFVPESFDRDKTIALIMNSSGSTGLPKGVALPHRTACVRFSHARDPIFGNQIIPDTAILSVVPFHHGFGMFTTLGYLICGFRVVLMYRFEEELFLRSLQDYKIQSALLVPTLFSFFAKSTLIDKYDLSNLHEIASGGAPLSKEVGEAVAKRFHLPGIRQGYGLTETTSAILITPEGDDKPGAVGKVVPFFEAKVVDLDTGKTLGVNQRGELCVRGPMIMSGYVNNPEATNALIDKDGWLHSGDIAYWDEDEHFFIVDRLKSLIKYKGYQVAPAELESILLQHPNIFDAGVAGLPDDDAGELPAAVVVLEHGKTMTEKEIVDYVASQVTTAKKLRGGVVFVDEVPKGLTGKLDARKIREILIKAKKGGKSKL
row,Structure (SMILES),inhibition
1,Clc1ccc2nc(CSc3ccccc3)cn2c1,51% (active)
2,CCN(C(=O)COC(=O)c1cc(S(=O)(=O)N2CCc3ccccc32)ccc1OC)C1CCS(=O)(=O)C1 (configuration not stated),-6.8%
3,Cc1cccc(OCC(=O)Nc2ccccc2F)c1,6.3%
4,CCC1C/C(=C/c2cccs2)C(=O)/C(=C/c2cccs2)C1 (configuration not stated),-5.8%
5,COc1ccc(Cn2c(-c3ccc(Cl)cc3)c[n+]3ccccc23)cc1,7.2%
6,Cc1cccc(C(=O)NNC(=O)c2cccc([N+](=O)[O-])c2)c1,-0.8%
7,Cc1ccc(-c2csc(SCC(=O)Nc3cc(C)on3)n2)cc1,-4.8%
8,O=C(CC(=O)N/N=C\c1cccc(Cl)c1Cl)NCc1ccccc1,-7.3%
9,O=c1c2ccccc2nc(N/N=C/c2ccccc2)n1O,90.5% (active)
10,CCc1nnc(NC(=O)c2sc3nc(C)cc(COC)c3c2N)s1,-1.1%
11,CC(C)N1C(=O)N(c2ccccc2)C(C)(O)CC1(C)C (configuration not stated),-5.4%
12,Cc1ccc2[nH]c(C(=O)O)c(NC(=O)c3ccccc3[N+](=O)[O-])c2c1,-4.8%
13,CSc1ccc(/C=N/N2CCN(Cc3ccccc3Cl)CC2)cc1,-7.8%
14,O=C(O)Cc1sc(-c2ccccc2)nc1-c1cccs1,6.8%
15,COc1c(Cl)cc(C(=O)Nc2ccc(Cl)cn2)cc1Cl,-5.9%
16,O=C(Nc1cccnc1)c1cccc(S(=O)(=O)N2CCCC2)c1,-1.1%
17,N/C(=N\OC(=O)CCc1ccccc1)c1cccnc1,14.6%
18,CC(=C/c1ccccc1)/C=N/NC(=O)c1cc(C)oc1C,78.3% (active)
19,Cc1cccc(NC(=O)/C=C/c2ccc3c(c2)OCO3)n1,89.3% (active)
20,COc1ccc(-n2ncc3c(N4CCCc5ccccc54)ncnc32)cc1,54.9% (active)
21,C=CCc1cccc2cc(C(=O)Nc3ccc(NC(C)=O)cc3)c(=O)oc12,-2.7%
22,c1c2c(cc3sc(N4CCCCC4)nc13)OCCO2,92.9% (active)
23,O=C(N/N=C/c1ccc(OCC2COCCO2)cc1)c1ccc(Br)cc1 (configuration not stated),2.2%
24,COc1ccc(C/C(N)=N/OC(=O)c2ccco2)cc1OC,-2.2%
25,CCC(=O)Nc1cccc(NC(=O)c2cccnc2)c1,-0.5%
26,COc1cc(SC)ccc1C(=O)Nc1nc(C)cs1,97.7% (active)

row,Structure (SMILES),inhibition
1,NC(=O)C1CCN(C(=O)COc2cccc3cccnc23)CC1,-10%
2,CNC(=O)COc1ccc(S(=O)(=O)Nc2ccccc2)cc1,-6.9%
3,CCNc1nc(-c2cc3ccccc3o2)cs1,64.9% (active)
4,COc1ccc(N(CC(=O)NC2CCCC2)C(=O)CS(=O)CC(=O)Nc2ccc3c(c2)OCO3)cc1 (configuration not stated),-6.6%
5,Cc1ccc(-c2cc(C(=O)NCc3cn(C)nc3C)c3cc(Br)ccc3n2)cc1,10.9%
6,COc1ccc(C2=NN(c3nc4ccccc4s3)C(=O)C2)cc1,59.7% (active)
7,COc1cc(NC(=O)COc2ccccc2Cl)ccc1NC(=O)C(C)C,-2.5%
8,Cc1cc(/C=C(/C#N)C(=O)Nc2ccc(Cl)cc2)c(C)n1-c1cccnc1,-3.9%
9,COc1ccc(C(=O)Nc2ccc(S(=O)(=O)NC(C)C)cc2)cc1,-3.1%
10,O=c1[nH]c(CN2CCOCC2)nc2cc(Cl)ccc12,-3.5%
11,Cn1c(=O)c(C(=O)Nc2ncccn2)c(O)c2ccccc21,70.3% (active)
12,O=C(Nc1ccccc1)Nc1nc2ccccc2s1,52.9% (active)
13,CCOc1ccc(NC(=O)c2cc(C)nc3ccccc23)cc1,-2.9%
14,Cc1ccc(S(=O)(=O)N(CC(=O)Nc2cccc([N+](=O)[O-])c2)Cc2ccc(Cl)cc2)cc1,-6.1%
15,COc1cc(OC)cc(-c2nc(=S)n3ccsc3n2)c1,-2.1%
16,Cc1ccc(C(=O)N2CCCCCC2)cc1Br,-7.1%
17,COc1cccc(-c2nc(S(=O)(=O)c3ccccc3)c(N3CCOCC3)o2)c1,-0.7%
18,CCn1cc(C(=O)Nc2cc(C)ccc2C)c(=O)c2ccc(C)nc21,-5.1%
19,COc1cc(SC)ccc1C(=O)NCCOc1ccccc1Cl,-0.8%
20,O=C(CCNS(=O)(=O)c1ccc(Br)s1)NCc1ccccc1Cl,-3.8%
21,CCNC(=O)CC1C(=O)N(c2ccc(F)cc2)C(=O)N1CCc1sccc1C (configuration not stated),-3.3%
22,Cc1ccc(N/C=C/C(=O)c2ccccc2)cc1C,91.4% (active)
23,O=C(NNC(=S)NC1CCCCC1)c1ccccc1Cl,-0.5%
24,O=c1c2c(nc3nc[nH]n13)CCC2,-4.1%
25,O=C(Nc1ccccc1)c1ccc2c(c1)OCO2,34.2%
26,CCCc1nnc(NC(=O)c2cc(OC)cc(OC)c2)s1,-1.1%

# Source: PubChem BioAssay AID1006 (Sanford-Burnham Center for Chemical Genomics, 2008)
